N-glyco inh = N-linked glycosylation inhibition. D54 ERlucT glycosylation luciferase reporter, 24 h; percent of 100 nM tunicamycin response. reporter increase, % at 12.5 µM. AID 588692. hit rate 0.23% among 360,000;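 active = mean luciferase reporter signal, scaled so untreated is 0 and the glycosylation-blocking control 100, at or above a set limit in every replicate; inconclusive = mean reaches the limit but not every replicate does; inactive = mean below the limit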;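 note: luciferase carries N-glycosylation sites so blocking glycosylation raises the light; 0% = median of neutral control wells and 100% = median of 100 nM tunicamycin wells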
HIV Env fusion = blocks HIV Env-driven cell-cell fusion; HeLa-JRFL Env/CEM21 cell fusion, luciferase; inhibition, % at 12.3 µM; hit rate 1.1% among 360,000; AID 651610;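 active = mean replicate inhibition score of at least 50 and every replicate individually at or above 50; inconclusive = only one of the two criteria met; inactive = mean below 50 and not all replicates reaching 50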;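 note: 0% = plate neutral controls and 100% = maraviroc near 300 nM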
Shn3 3UTR inh = Schnurri-3 reporter inhibition in Clone20 osteoblasts | inhibition, % at 12.5 µM | hit rate 0.52% among 360,000 | Clone20 osteoblast Shn3 3'UTR firefly luciferase, 24 h;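 active = mean inhibition of at least 75% with every replicate also reaching 75%; inconclusive = mean inhibition at least 75% but some replicate below; inactive = mean inhibition below 75%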;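 note: 0% = median of neutral control wells and 100% = pilot-screen positive control compound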
PAX8 reporter = lowers PAX8-driven luciferase in RMG-I cells. RMG-I TPO-luciferase reporter, SteadyGlo, 24 h. inhibition, % at 12.6 µM. hit rate 1.2% among 360,000;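 active = mean replicate inhibition at least 60% with every replicate also reaching 60%; inconclusive = only one of the two criteria is met; inactive = mean below 60% and not all replicates reaching 60%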;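 note: luciferase light reporting Pax8 driven TPO promoter activity; plate controls were median of neutral control wells for no effect and mitoxantrone controls for full effect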
NSD2 inh = NSD2 (human) methyltransferase inhibition; NSD2 peptide methylation, AlphaScreen, 120 min; inhibition, % at 12.5 µM; hit rate 0.54% among 310,000; AID 743445; in the data active = inhibition above about 50%
Target sequence (O96028 whole entry, looked up): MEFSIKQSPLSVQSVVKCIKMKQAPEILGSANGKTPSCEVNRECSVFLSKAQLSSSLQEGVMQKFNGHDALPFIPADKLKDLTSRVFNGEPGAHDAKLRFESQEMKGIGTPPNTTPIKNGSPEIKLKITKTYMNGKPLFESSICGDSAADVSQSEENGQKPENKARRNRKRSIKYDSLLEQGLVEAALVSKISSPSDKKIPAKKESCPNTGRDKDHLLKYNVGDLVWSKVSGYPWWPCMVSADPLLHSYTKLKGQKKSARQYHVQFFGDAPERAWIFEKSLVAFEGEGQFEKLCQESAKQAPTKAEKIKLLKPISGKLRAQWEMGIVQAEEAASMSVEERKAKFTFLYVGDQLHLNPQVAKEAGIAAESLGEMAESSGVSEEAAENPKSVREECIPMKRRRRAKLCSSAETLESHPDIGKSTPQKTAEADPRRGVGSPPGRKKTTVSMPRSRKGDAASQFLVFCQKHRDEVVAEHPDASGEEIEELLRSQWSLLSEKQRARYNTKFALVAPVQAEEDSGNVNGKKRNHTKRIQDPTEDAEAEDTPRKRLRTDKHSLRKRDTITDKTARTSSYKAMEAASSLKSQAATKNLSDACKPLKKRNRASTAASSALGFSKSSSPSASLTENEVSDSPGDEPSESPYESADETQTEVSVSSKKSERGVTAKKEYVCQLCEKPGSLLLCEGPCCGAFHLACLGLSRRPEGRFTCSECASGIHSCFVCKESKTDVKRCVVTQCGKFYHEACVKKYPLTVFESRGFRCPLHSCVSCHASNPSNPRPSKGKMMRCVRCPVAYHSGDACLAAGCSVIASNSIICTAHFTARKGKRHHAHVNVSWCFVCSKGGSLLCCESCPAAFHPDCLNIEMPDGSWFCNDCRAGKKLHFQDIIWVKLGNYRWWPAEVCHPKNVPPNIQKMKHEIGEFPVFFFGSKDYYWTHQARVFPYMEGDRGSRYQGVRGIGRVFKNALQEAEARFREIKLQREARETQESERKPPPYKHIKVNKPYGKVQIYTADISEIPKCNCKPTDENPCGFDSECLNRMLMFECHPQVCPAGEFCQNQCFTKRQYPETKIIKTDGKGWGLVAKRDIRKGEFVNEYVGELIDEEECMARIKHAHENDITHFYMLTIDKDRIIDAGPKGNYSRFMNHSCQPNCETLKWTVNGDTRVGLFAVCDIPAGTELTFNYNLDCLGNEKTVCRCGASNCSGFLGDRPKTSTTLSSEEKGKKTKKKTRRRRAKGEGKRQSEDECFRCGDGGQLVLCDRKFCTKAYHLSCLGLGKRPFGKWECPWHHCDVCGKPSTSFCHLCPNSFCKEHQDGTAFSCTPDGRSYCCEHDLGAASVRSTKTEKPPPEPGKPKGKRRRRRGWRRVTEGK
EBV LMP1 NFkB = reduces LMP1-driven NF-kappaB luciferase signal | LMP1-induced NF-kappaB luciferase reporter cells, luminescence | inhibition, % at 12.5 µM | hit rate 0.69% among 350,000; in the data active = inhibition above about 41%; inconclusive = no clear call, values can overlap the other calls;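 note: 0% = neutral control wells and 100% = reference inhibitor control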
* = called active by the depositor; i = inactive; ? = inconclusive; / = not tested or not shown; ! = a repeat was not active; [ ] = another dose, or the depositor's remark. In the library only some 2.8% were active in any assay of this set; here they are far more common.

SMILES	N-glyco inh	HIV Env fusion	Shn3 3UTR inh	PAX8 reporter	NSD2 inh	EBV LMP1 NFkB
N#CC(=C1C=CC(=NO)C(Cl)=C1)c1ccccc1	2	-242	20	73*	2	/
O=C(N1CCOCC1)[C@@]1(Cc2ccccc2)N=C(c2ccc(OCCCO)cc2)O[C@H]1c1ccccc1	/	24[16.7 µM]	/	2	/	/
CN1CCN(C(=O)C[C@@H]2CC[C@H](NC(=O)Cc3ccccn3)[C@H](CO)O2)CC1	/	6[16.7 µM]	/	1	/	/
CCn1c(Oc2ccccc2F)nc2c1c(=O)n(C)c(=O)n2C	-11	58*	-6	-4	-1	14
O=C(N/N=C(\c1ccccc1)c1cccnc1)c1cccc(F)c1	-17	20	95*	73*	3	46*
C[C@@H]1CN([C@H](C)CO)C(=O)c2cc(N(C)C)ccc2O[C@@H](C)CCCCO[C@@H]1CN(C)S(C)(=O)=O	/	-9[16.7 µM]	/	-7	/	/
Cc1ccccc1N(C(=O)c1snc(C(N)=O)c1N)C(C(=O)NC1CCCCC1)c1ccc(O)cc1 (stereo not drawn)	-12	17	31	36	-2	41*
O=C(C[C@H]1CC[C@@H](NC(=O)c2cccc(F)c2)[C@@H](CO)O1)NCCN1CCCC1	/	-18[16.7 µM]	/	2	/	/
COc1ccc(/C=C/C2=NNC(=O)CC2)cc1	-3	60*	-29	-63	-3	3
CC(C)NC(=O)N(C)C[C@@H]1Oc2c(NC(=O)Nc3ccc(C(F)(F)F)cc3)cccc2C(=O)N([C@H](C)CO)C[C@@H]1C	/	-5[16.7 µM]	/	37	/	/
CC[N+]1=C(C)C(C)(C)c2cc(C)ccc21	-4	26	89*	96*	5	5
COc1ccc(S(=O)(=O)N(C)C[C@H]2Oc3ccc(NC(=O)CCN4CCOCC4)cc3CC(=O)N([C@H](C)CO)C[C@H]2C)cc1	/	-6[16.7 µM]	/	-15	/	/
C[C@H](NC(=O)C[C@H]1C[C@@H]2c3cc(NS(=O)(=O)c4ccc(F)cc4)ccc3O[C@@H]2[C@H](CO)O1)c1ccccc1	/	-11[16.7 µM]	/	-14	/	/
CCOC(=O)C1=C[C@@H](C(C)(C)C)N(S(=O)(=O)c2ccc([N+](=O)[O-])cc2)[C@H]1c1cccc(Cl)c1	/	71*	/	-21	/	/
C[C@H](CO)N1C[C@H](C)[C@H](CN(C)Cc2ccncc2)Oc2ccc(NC(=O)Nc3cccc4ccccc34)cc2C1=O	/	9[16.7 µM]	/	13	/	/
O=c1[nH]c(N/N=C\c2ccc3c(c2)OCO3)nc2ccccc12	-8	i	-62	-148	1	-11
COCC(=O)NC[C@@H]1[C@H](c2ccc(C3=CCCC3)cc2)[C@@H](CO)N1C(=O)C1CC1	/	/	/	7	/	/
COc1cc(NS(=O)(=O)c2ccc(C)cc2)c2ncccc2c1	-16	23	95*	/	/	-6
Cn1nnnc1Sc1ncnc2scc(-c3ccc(C#N)cc3)c12	-18	-270	80	72*	/	57*
CCC(=O)NC(c1ccc(OC)cc1)c1cc(Cl)c2cccnc2c1O (stereo not drawn)	-13	46	60	29	-1	38
CCOC(=O)[C@@H](C)N(C(=O)OC(C)(C)C)S(=O)(=O)N(Cc1ccccc1)[C@H](C(=O)OC)C(C)C	-3	85*	23	16	/	-2
Cc1ccc(C(=O)NCCc2ccccc2)cc1	-19	/	21	/	-1	57*
COc1cccc(-c2cc(N3CCN(C(=O)c4ccoc4)CC3)n3nc(-c4cccc(Cl)c4)cc3n2)c1	-15	36	82	38	/	6
C[C@@H]1CCCCO[C@H](CN(C)C(=O)Nc2ccc(C(F)(F)F)cc2)[C@@H](C)CN([C@@H](C)CO)C(=O)c2cc(NC(=O)Cc3ccccc3)ccc2O1	/	51[16.7 µM]	/	12	/	/
CCCN1[C@@H]2Cn3c(ccc(-c4cccnc4)c3=O)[C@H]1[C@@H](C(=O)NC1CCC1)[C@@H]2CO	/	/	/	-11	/	/
CN1CCN(C(=O)c2ccc3c(c2)N(C)C(=O)/C(=C/c2cccc(Cl)c2)S3)CC1	-4	0	6	14	1	5
C[C@@]12CC(=O)NC1N(C(=O)c1cccc(C(F)(F)F)c1)C(c1ccccc1O)C2 (stereo partly drawn)	2	105*	-4	-8	-12	-21
CN1c2ccc(-c3ccccc3)cc2[C@H]2[C@H](CCN2C(=O)NC2CCCCC2)[C@@H]1CO	/	33[16.7 µM]	/	89*	/	/
Cc1noc(C)c1NC(=O)Nc1ccc2c(c1)CC(=O)N([C@@H](C)CO)C[C@H](C)[C@H](CN(C)C(=O)Nc1ccc(C(F)(F)F)cc1)O2	/	-15[16.7 µM]	/	/	/	/

From PubChem BioAssay
